Measurements: PubChem BioAssay (Tox21)
Several values for one entry are separate records, joined by “and”; a condition that tells them apart may be missing. Identical values can stand only once. Records with an inconclusive call do not appear. Where a call stands in place of a potency, no number is given. Activity calls are given as the source filed them. Calls come from the whole dose curve; as a rule, active = well fitted cell-killing curve with a large enough effect in the repeat runs; inconclusive = weak or mixed curves, or effect the other way; inactive = no such curve, though single readings can be large or run the other way.

Test: qHTS assay to identify small molecule antagonists of the peroxisome proliferator-activated receptor gamma (PPARg) signaling pathway - cell viability counter screen (AID 743194); note: nearly all actives have a fitted effect of over 55% in size
Conditions: PPARg-bla HEK293H viability, CellTiter-Glo luminescence, 17 h; Potency: co-treated with 50 nM rosiglitazone unless noted; series mostly up to 62.6 µM
Source text: U.S. Tox21 Program National Center for Advancing Translational Sciences [NCATS] NIH Chemical Genomics Center [NCGC] U.S. Environmental Protection Agency [EPA] National Institutes of Environmental Health Sciences [NIEHS] National Toxicology Program [NTP] U.S. Food and Drug Administration [FDA] Tox21 Assay Overview: The peroxisome proliferator-activated receptors (PPARs) are lipid-activated transcription factors of the nuclear receptor superfamily with three distinct subtypes namely PPAR alpha, PPAR delta (also called PPAR beta) and PPAR gamma (PPARg). All these subtypes heterodimerize with Retinoid X receptor (RXR) and these heterodimers regulate transcription of various genes. PPAR-gamma receptor (glitazone receptor) is involved in the regulation of glucose and lipid metabolism. To identify the compounds that activate PPAR-gamma signaling, GeneBLAzer PPAR gamma UAS-bla HEK293H cell line (Invitrogen, Carlsbad, CA, USA) containing a beta-lactamase reporter gene under the control of an Upstream Activator Sequence (UAS) was used to screen the Tox21 compound library. The cytotoxicity of the Tox21 compound library against the PPARg-bla cell line was tested in parallel by measuring the cell viability using CellTiter-Glo assay in the same wells.
Tox21 Assay Protocol Summary: PPARg-bla cells were dispensed at 3000 cells/5uL/well in 1536-well black wall/clear bottom plates using a Multidrop Combi (Thermo Fisher Scientific, Waltham, MA) dispenser. After the assay plates were incubated at 37 C and 5% CO2 for 5 h, 23 nL of compounds dissolved in DMSO, positive controls or DMSO only was transferred to the assay plate by a Pintool station (Kalypsys, San Diego, CA), followed by addition of 1ul Rosiglitazone (50 nM, final concentration in the wells). The assay plates were incubated at 37 C for 17 h, and then 1 uL of LiveBLAzerTM B/G FRET substrate was added using a Bioraptr Flying Reagent Dispenser (FRD) workstation (Beckman Coulter, Indianapolis, IN, USA). The assay plates were incubated at room temperature for 1 h and fluorescence intensity was measured by an Envision plate reader (PerkinElmer, Shelton, CT). For cell viability readout that measures cytotoxicity, 4 ul/well of CellTiter-Glo reagent was added into the assay plates using a Flying Reagent Dispenser. After 30 min incubation at room temperature, the luminescence intensity in the plates was measured using a ViewLux plate reader (PerkinElmer).
Potency is the fitted concentration of half-maximal effect.

Compound | Potency
CCN(CC)Cc1nccn1-c1ccc([N+](=O)[O-])cc1C(=O)c1ccccc1Cl | inactive
c1ccc(Nc2ccc(Nc3ccccc3)cc2)cc1 | inactive
Nc1ccc(Cl)cc1C(=O)c1ccccc1F | inactive
CC(=O)O.CC(=O)O.CC(=O)O.CC(=O)O.CC(=O)O.CC(=O)O.CC(=O)O.O.O.[Cr].[Cr].[Cr] | inactive
ClC1=C(Cl)[C@]2(Cl)[C@@H]3[C@H]4C[C@H]([C@@H]5O[C@H]45)[C@@H]3[C@@]1(Cl)C2(Cl)Cl | inactive
O=c1[nH]c(Cl)c(Cl)cc1Cl | inactive
CN(C)c1ccc(N)cc1 | inactive
CN1CCc2cc3c(cc2C1O)OCO3 (stereo not given) | inactive
c1csc(-c2ccc(-c3cccs3)s2)c1 | inactive
CCOP(=S)(OCC)SC(CCl)N1C(=O)c2ccccc2C1=O (stereo not given) | inactive
CN1C2CCC(C)(C)C1CC(OC(=O)C(O)(c1cccs1)c1cccs1)C2 (stereo not given) | inactive
CC#C[C@]1(O)CC[C@H]2[C@@H]3C[C@H](C)C4=CC(=O)CC[C@]4(C)[C@H]3CC[C@@]21C | inactive
[Cl-].[Cl-].[Sn+2] | inactive
C[C@]12CC[C@H]3[C@@H](CCC4=CC(=O)CC[C@@H]43)[C@@H]1CC[C@@H]2OC(=O)CCc1ccco1 | 29.8 µM [setting not given] (active)
CC(Cc1ccc(O)cc1)NCC(O)c1cc(O)cc(O)c1 (stereo not given) | inactive
Cc1cccc(Cc2cnc[nH]2)c1C | inactive
COC(=O)c1cc(Oc2ccc(Cl)cc2Cl)ccc1[N+](=O)[O-] | inactive
CC(Cc1ccc(OCC(=O)O)cc1)NCC(O)c1csc(C(F)(F)F)n1 (stereo not given) | inactive
O=c1[nH]c2cc(Cl)ccc2n1C1CCNCC1 | inactive
[O]=[Cr][O][Cr]=[O] | inactive

Compound | Potency
O=[N+]([O-])c1ccccc1-c1ccccc1 | inactive
CC(C)=CCN1CC[C@@]2(C)c3cc(O)ccc3C[C@@H]1[C@@H]2C | inactive
O=C(NC(=O)c1c(F)cccc1F)Nc1ccc(Oc2ccc(C(F)(F)F)cc2Cl)cc1F | inactive
CO/N=C(/C1=NOCCO1)c1ccccc1Oc1ncnc(Oc2ccccc2Cl)c1F | inactive
CC(=O)[O-].CC(=O)[O-].O.O.[Zn+2] | inactive
C=CCOC(=O)c1ccccc1N | inactive
CCN(CC)CCN1C(=O)CN=C(c2ccccc2F)c2cc(Cl)ccc21 | inactive
O.O.O.O=C([O-])[C@H]([O-])[C@@H]([O-])C(=O)[O-].O=C([O-])[C@H]([O-])[C@@H]([O-])C(=O)[O-].[K+].[K+].[Sb+3].[Sb+3] | inactive
Clc1ccc(C(c2ccc(Cl)cc2)C(Cl)Cl)cc1 | 24.9 µM (active) and 38.9 µM (active)
O=C(Nc1ccc(F)cc1F)c1cccnc1Oc1cccc(C(F)(F)F)c1 | inactive
ClCBr | inactive
CNC(=O)Oc1cc(C)cc(C(C)C)c1 | inactive
C[C@@H]1CC2=CC(=O)CC[C@@H]2[C@H]2CC[C@@]3(C)[C@@H](CC[C@]3(C)O)[C@@H]21 | inactive
ClC1(Cl)C2(Cl)C3(Cl)C4(Cl)C(Cl)(Cl)C5(Cl)C3(Cl)C1(Cl)C5(Cl)C24Cl (stereo not given) | inactive
COC(=O)c1ccccc1S(=O)(=O)NC(=O)Nc1nc(C)nc(OC)n1 | inactive
CC(C)N(C(=O)CCl)c1ccccc1 | 49 µM (active) and 27.5 µM (active)
CCCCCON=O | inactive
CCCCON=O | inactive
NC(=O)C(Cl)Cl | inactive
Clc1cc(Cl)c(-c2cc(Cl)c(Cl)cc2Cl)cc1Cl | inactive
